HCMV antiviral – blocks human cytomegalovirus replication. HFF cells, HCMV-luciferase reporter, 72 h; stronger effect = lower value. AID 1259415. 410,000 compounds, 4.5% hits. activity change, negative = inhibition, % at 57.5 µM; in the data active = activity change below about -60%; inconclusive = no clear call, values can overlap the other calls; inactive = above about -39%
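Two compound doses tested in HFFs infected with HCMV-luciferase, MOI 1 PFU/cell, 72 h at 37C. Lysate luminescence read with OneGlo; data normalized against buffer-only and 10uM Salinomycin inhibitor controls.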
Shiga inhibitor – inhibitors of Shiga toxin in Vero cells | AID 2315 | inhibition, % at 38.7 µM | 290,000 compounds, 9.2% hits | Vero cells, Shiga toxin protein synthesis inhibition reporter; in the data active = inhibition mostly above about 28%, no sharp cut-off; inactive = mostly below about 43%
HCV inhibitor – inhibitors of hepatitis C virus infection; Potency, µM (titrated, usually from 41.8 µM), actives largely listed as inhibitors; 340,000 compounds, 3.4% hits; Huh7.5.1 HCVcc-Cre infection, luciferase reporter, 44 h
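Cells seeded at 1,000/well and cultured 4 h, then compounds added followed by HCVcc-Cre virus (~0.5 moi). After 44 h further culture, luciferase substrate was added, plates held 15 min at room temperature, and luminescence read for 15 sec.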
CHX counter – counter-screen hit for Shiga toxin inhibitors, cycloheximide. 300,000 compounds, 12% hits. max response, %. cell reporter, cycloheximide protein synthesis inhibition counterscreen; in the data active = max response mostly above about 13%, no sharp cut-off; inactive = mostly below about 14%; also: read at 38.3 µM for the half of the compounds with a filed dose
Pf growth 48h – P. falciparum growth inhibition at 48 hours (one generation) | P. falciparum luciferase growth in erythrocytes, 48 h | AID 504832 | Potency, µM (series often up to 28.7 µM), most hits filed as inhibitors | 310,000 compounds, 5.9% hits
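Cell-based growth assay: transgenic P. falciparum expressing firefly luciferase, cultured in red cells within RPMI 1640 containing 0.5% w/v Albumax, 24 mM bicarbonate and gentamycin. A drop in luciferase activity indicates inhibition.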
Pf growth 96h – P. falciparum growth inhibition at 96 hour, primary screen for plastid delayed-death inhibitors; P. falciparum luciferase reporter growth, 96 h; Potency, µM (doses to about 28.7 µM), usual class: inhibitors; 320,000 compounds, 6.9% hits; AID 504834
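Cell-based qHTS: luciferase-tagged P. falciparum in erythrocytes (2% hematocrit, 0.05% parasitemia final) incubated with compounds for 96 hours, 37 C, 5% CO2; luciferase detection reagent then added and luminescence measured.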
Of the large screens only hits and unclear results are named; the others gave an inactive call; ! = repeats disagree. Rows were chosen to be rich in hits. Some 21% of all compounds tested hit in one or more screens of this group. Unless noted, calls follow the shape of the dose curve; as a rule, active = well fitted inhibition curve with a large enough effect; inconclusive = small, poorly fitted or top-dose-only effect, or another doubt; inactive = no such curve, though single readings can be large or run the other way.

CCN(c1nc(N)c(C(=O)N=C(N)N)nc1Cl)C(C)C	HCMV antiviral -62, HCV inhibitor inconclusive (no result: Shiga inhibitor, CHX counter, Pf growth 48h, Pf growth 96h)
CC(=O)NC(=S)Nc1cccc2c(C)cc(C)nc12	none
Cc1nn(S(=O)(=O)c2ccc(Cl)cc2)c(C)c1Sc1ccc([N+](=O)[O-])cc1	HCMV antiviral -78, HCV inhibitor inconclusive, Pf growth 96h inconclusive
Cc1cc(C)c2c(N)c(C(=O)N/N=C/c3cccnc3)sc2n1	CHX counter 43
CC(=O)Oc1c(C)cc(Cl)cc1C(=O)Nc1ccc([N+](=O)[O-])cc1Cl	HCMV antiviral -98, Shiga inhibitor 128, HCV inhibitor inconclusive, CHX counter 74, Pf growth 48h inconclusive
COc1cc(NC(=O)Cc2cccc3ccccc23)c(C(=O)O)cc1OC	none (no result: Shiga inhibitor)
COC(=O)c1ccccc1NC(=S)NC(=O)c1ccccc1	CHX counter 9.0
N#CC1(NC(=O)COC(=O)c2cc(O)c3ccccc3c2O)CCCCC1	Pf growth 48h inconclusive, Pf growth 96h 12µM (no result: HCMV antiviral, Shiga inhibitor, CHX counter)
CCOC(=O)N1CCN(c2ncnc3c2[nH]c2ccc(F)cc23)CC1	HCMV antiviral -81, HCV inhibitor 8.9µM, Pf growth 48h inconclusive, Pf growth 96h 13µM
O=C(O)CSCc1nc2ccccc2[nH]1	none
CCOC(=O)Cn1c(=O)oc2cc(S(=O)(=O)NC(C)c3ccccc3)ccc21 (stereo unspecified)	Pf growth 96h 8.3µM (no result: Pf growth 48h)
Cc1ccc(-n2cc(CNCCn3nc(C)cc3C)c(-c3ccc(F)cc3)n2)cc1	HCV inhibitor inconclusive, Pf growth 48h inconclusive
O=C(N/N=C/c1cc2c3c(c1O)CCCN3CCC2)c1ccccc1O	HCMV antiviral -100, HCV inhibitor 3.2µM, Pf growth 48h 3.3µM, Pf growth 96h 2.6µM
COc1ccc(Nc2nnc(SC(C(=O)Nc3ccc(OC)c(Cl)c3)c3ccccc3)s2)cc1 (stereo unspecified)	HCMV antiviral inconclusive, HCV inhibitor inconclusive, Pf growth 48h inconclusive, Pf growth 96h 9.3µM
COc1ccc(-n2cc(CNCCN3CCOC3=O)c(-c3ccccc3Cl)n2)cc1	Pf growth 96h inconclusive
COc1ccc(-n2cc(CNCCc3nc(C)cc(C)n3)c(-c3ccccc3Cl)n2)cc1	HCMV antiviral inconclusive, HCV inhibitor inconclusive, Pf growth 48h 12µM, Pf growth 96h inconclusive
CCCN(CCC)c1ccc(/C=C/c2ccc3cc(OCC)ccc3n2)cc1	HCMV antiviral inconclusive, Shiga inhibitor 71, HCV inhibitor inconclusive, CHX counter 34, Pf growth 48h inconclusive
CCOc1ccc2nc(SCC3CC3(Cl)Cl)[nH]c2c1 (stereo unspecified)	Shiga inhibitor 114, HCV inhibitor inconclusive, CHX counter 55
CCOC(=O)CNC(=O)N1CCCC(C(=O)c2ccc3c(c2)OCO3)C1 (stereo unspecified)	Pf growth 96h 12µM
Cc1ccc(OCCn2cc(C(=O)O)c3ccccc32)cc1	none
COc1ccc(-c2nnc(SCC(=O)N3CCN(c4ccccc4)CC3)o2)cc1OC	none
CC1(C)CCCC(C)(C)N1CC(O)COCCOc1ccc(Br)cc1 (stereo unspecified)	HCMV antiviral inconclusive, HCV inhibitor inconclusive, Pf growth 48h 5.9µM, Pf growth 96h inconclusive
O=C(COc1ccc2ccccc2c1)N1CCNCC1	Shiga inhibitor 52, CHX counter 12
Cc1[nH]c2ccccc2c1C=NNC(=O)c1cc(-c2cccnc2)nc2ccccc12	HCV inhibitor inconclusive (no result: Shiga inhibitor, CHX counter, Pf growth 48h, Pf growth 96h)
Cc1cc(C(=O)CSc2nc3ccccc3c(=O)[nH]2)c(C)n1C	Shiga inhibitor 133, HCV inhibitor inconclusive, CHX counter 34
Oc1ccccc1	none (no result: Shiga inhibitor, HCV inhibitor, CHX counter, Pf growth 48h, Pf growth 96h)
CC1(NC(=O)CC(c2ccccc2)(c2ccccc2)c2ccccc2)CCN(CCCc2ccccc2)C1=O (stereo unspecified)	HCV inhibitor inconclusive, Pf growth 48h inconclusive, Pf growth 96h inconclusive (no result: Shiga inhibitor, CHX counter)
CCC(=O)c1c(CC)c2n3c1CC[C@H]3CCC2	none (no result: Shiga inhibitor, CHX counter)
Cc1ccc(NS(=O)(=O)c2cccc(C(=O)N/N=C/c3c(C)nn(-c4ccccc4)c3N3CCCC3)c2)c(C)c1	HCV inhibitor 13µM, Pf growth 96h inconclusive
Cc1cc(C(=O)CS(=O)(=O)c2ccc(Cl)cc2)cc(C)c1O	HCV inhibitor 11µM
Cc1ccc(NC(=O)CN2CCCN(Cc3cc(C)ccc3C)S2(=O)=O)c(Cl)c1	none (no result: Shiga inhibitor, HCV inhibitor, CHX counter, Pf growth 48h, Pf growth 96h)
COCCn1cc(C(=S)N2CCCCC2)c2ccccc21	none
CCCCN(C=O)c1c(CC)nc2c(OCC3CCCCC3)cccn12	none (no result: Shiga inhibitor, HCV inhibitor, CHX counter, Pf growth 48h, Pf growth 96h)

Screening results: PubChem BioAssay, National Center for Advancing Translational Sciences (NCATS)
